A selection: hits, their analogues and other compounds. The true share with any hit is near 6%.
D1 potentiator: potentiators of human D1 dopamine receptor; P21728; HEK293 TREx D1 cells, calcium flux, dopamine EC20 potentiation; potentiation, % at 10 µM; 360,000 compounds, 0.036% hits; AID 504651; in the data active = potentiation above about 30%
DRD3 agonist: agonists of human D3 dopamine receptor; P35462; D3R DiscoveRx beta-arrestin cells, luminescence, 90 min; max activation, %; 410,000 compounds, 0.58% hits; in the data active = max activation above about 30%
Target sequence (P35462 whole entry, looked up): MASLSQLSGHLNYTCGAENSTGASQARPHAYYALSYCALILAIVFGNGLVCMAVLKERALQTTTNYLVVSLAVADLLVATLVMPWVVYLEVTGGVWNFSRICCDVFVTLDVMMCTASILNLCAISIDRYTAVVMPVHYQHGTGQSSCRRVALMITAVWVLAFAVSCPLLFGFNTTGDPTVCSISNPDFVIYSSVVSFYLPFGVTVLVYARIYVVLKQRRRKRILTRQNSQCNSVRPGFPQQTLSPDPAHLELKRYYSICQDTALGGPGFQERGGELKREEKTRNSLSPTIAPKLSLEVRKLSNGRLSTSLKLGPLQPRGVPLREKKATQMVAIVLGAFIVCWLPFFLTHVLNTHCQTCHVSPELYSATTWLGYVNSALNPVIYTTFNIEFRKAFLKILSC
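Agonist mode: compounds and dopamine controls were applied to plated cells for 90 min at 37 degrees C after an overnight attachment at 1500 cells/well. Luminescent read-out followed 30 - 60 minutes at room temperature with DiscoveRx detection reagent.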
D1 agonist: agonists of human D1 dopamine receptor | HEK293 T-REx D1 cells, calcium flux, agonist mode | AID 504660 | P21728 | 360,000 compounds, 1% hits | activation, % at 2 µM; in the data active = activation above about 30%
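Inducible HEK293 T-REx D1 cells, force-coupled to calcium signalling, were plated at 4000 cells/well with tetracycline and held overnight at 30 C. After no-wash calcium dye loading, compound-evoked calcium rise over 180 s flagged agonists.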
D3 antag: antagonists of human D3 dopamine receptor. P35462. D3R cells, DiscoveRx beta-arrestin luminescence, antagonist mode; active compounds read low. max response, negative = inhibition, %. 360,000 compounds, 2.5% hits. AID 652054; in the data active = max response below about -50%; inconclusive = no clear call, values can overlap the other calls
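Cells expressing the human receptor were seeded at 1500 cells/well, incubated overnight at 37 degrees C in 5% CO2, then exposed to library compounds with dopamine controls for 90 minutes at 37 degrees C before luminescent detection.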
D1 antag: blocks dopamine activation of the human D1 receptor | P21728 | HEK293 TREx D1 cells, calcium flux, dopamine EC80; active compounds read low | activity change, negative = inhibition, % at 10 µM | 360,000 compounds, 3.2% hits | AID 504652; in the data active = activity change below about -30%
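After overnight tetracycline induction at 30 C, force-coupled D1 HEK293 cells took up a no-wash calcium dye at room temperature. Compounds were added and monitored 180 s, and the response to EC80 dopamine was then recorded.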
Each line names hits and unclear results; the compound was inactive in the other large screens; ! = repeats disagree.

CCN(CC)c1ccc(NC(=O)c2ccc3c(c2)OCO3)c(C)c1	D1 antag -41
Nc1ccc2c(c1)Nc1ccccc1CC2	D1 antag -31
CCOc1ccc(OCC)c(NC(=O)c2ccc(-c3ccccc3)s2)c1	D1 antag -85.0 (no result: D3 antag)
CN(C)c1ccc(/C=c2\sc3n(c2=O)CCCN=3)cc1	D1 agonist 46
Nc1ccc(N2CCN(CCCCN3C(=O)C4CCCN4C3=O)CC2)cc1 (stereo unspecified)	none
O=C1C=C(c2cccc(OCc3ccccc3)c2)C[C@@H](c2ccc3c(c2)OCO3)C1	DRD3 agonist 35 (no result: D1 antag)
C#CCN(C[C@@H]1[C@@H](OC(=O)NCC2CCCCC2)[C@@H](OC(=O)NCC2CCCCC2)Cn2c(=O)ccc(=O)n21)S(=O)(=O)c1ccc(C)cc1	D3 antag -80.9 (no result: D1 potentiator, D1 agonist, D1 antag)
CCCc1nc2c(=O)n(C)c(=O)nc-2n(C)n1	D3 antag -61
CC(C)Cn1c(N)c(C(=O)COC(=O)C2CCCCC2)c(=O)n(C)c1=O	D1 antag -38
CS(=O)(=O)c1ccc(C(=O)OCC(=O)NCc2cccs2)cc1[N+](=O)[O-]	D3 antag -59.7 (no result: D1 potentiator, D1 agonist, D1 antag)
Cc1cc(NC(=O)CCNS(=O)(=O)c2cc(Br)cnc2N)ccc1Br	D3 antag -51
CCOc1ccc(CCNC(=O)c2ccc(-n3c(C)cc4c3CCCC4)cc2)cc1OCC	none (no result: D3 antag)
CCc1ccccc1N1C(=O)N(Cc2cc(=O)n3ccccc3n2)c2ccccc2S1(=O)=O	none (no result: D3 antag)
O=c1c2ccccc2[nH]c(=S)n1CCN1CCc2ccccc2C1	D3 antag -90
CC(C)COC(=O)N1CCCCC1c1cc(C(=O)N2CCOCC2)no1 (stereo unspecified)	none (no result: D1 potentiator, D1 agonist, D1 antag)
Cn1c(=O)n(C)c2cc(/C=C(/C#N)C(=O)NCc3ccco3)ccc21	none
CCN(CC)S(=O)(=O)c1cc(NC(=O)CSc2nnc(N)s2)ccc1C	none
CCOc1ccc(C(=O)COC(=O)c2nc3nccc(C)n3n2)cc1	none
Cc1[nH]n2c(=O)cc(-c3ccc(Cl)cc3)nc2c1-c1ccccc1	none (no result: D3 antag)
Cc1cc2c(c(=O)n1Cc1ccccc1)C1O[C@](c3ccsc3)(Cc3ccccc31)O2	none (no result: DRD3 agonist, D3 antag)
CCNCc1cc(Cl)c(OCc2ccccc2)c(OCC)c1	D1 agonist 55
Cc1ccccc1NC(=O)Nc1cccs1	D1 antag -36
C[C@H]1NC(=O)[C@]2(C)[C@@H](c3ccccc3)[C@H]3COc4ccccc4[C@@H]3N2C1=O	none (no result: D1 potentiator, D1 agonist, D1 antag)
CCN(CC)c1cc(C)c2cc(NC(=O)c3ccc(Br)o3)ccc2n1	D1 antag -55
CC(NC(=O)c1ccccc1SCC(=O)N1CCCC1)c1ccc(F)cc1 (stereo unspecified)	none
O=C(c1ccc(F)cc1)C1CCN(C(=O)Nc2ccc(F)cc2)CC1	D1 antag -30
O=S(=O)(c1cccc2cccnc12)N1CCCCC1	none
NC(=O)COc1ccc2oc(=O)cc(-c3cc4ccccc4o3)c2c1	none
CCCC(c1nnnn1Cc1cccs1)N1CCN(C2CCCC2)CC1 (stereo unspecified)	none
Cc1ccc2[nH]cc(/C=C/c3cc[n+](C)cc3)c2c1	D1 agonist 30
COc1ccccc1NC(=O)/C(C#N)=C/c1cccnc1	D1 antag -31
O=C(Oc1ccc(Nc2ncnc3ccccc23)cc1)c1cccnc1	D1 antag -47.1
CC(/C=C\c1ccccc1)=C/C(=O)O	none
COc1ccc(N2CC(C(=O)Nc3nnc(SCC(=O)NCC4CCCO4)s3)CC2=O)cc1 (stereo unspecified)	none (no result: D1 potentiator, D1 agonist, D1 antag)
COC(=O)c1sccc1S(=O)(=O)N1CCN(c2ccc(C)cc2C)CC1	none (no result: D3 antag)
COc1ccc(CNC(=O)C2=CC(c3ccc(C)cc3)=NS(=O)(=O)N2C)cc1	D1 antag -34
Cc1[nH]c2ccccc2c(=O)c1CN1CCCCCC1	none
COc1cc(C(CC(=O)Nc2ccc(Br)cn2)N2Cc3ccccc3C2=O)cc(OC)c1OC (stereo unspecified)	none (no result: D3 antag)
CC(C)C[C@H]1CN(CCCC[C@@H]2CNC(=O)C(=O)N2CCc2ccccc2)C(=O)C(=O)N1CCc1ccccc1	none (no result: D1 potentiator, D1 agonist, D1 antag)
COc1ccc([C@H]2C[C@@H](n3cc(-c4ccc(F)cc4)nn3)[C@H](O)CN2CC2CCCCC2)cc1	none (no result: D1 potentiator, D1 agonist, D1 antag)
O=C(Nc1nc2ccccc2n1CCN1CCCC1)C1CCCCC1	D3 antag -82, D1 antag -30
O=C(CCCNC(=O)c1ccc(Cl)cc1)NCc1ccccc1Cl	none
COC(=O)c1ccc2c(=O)n(CCCCCC(=O)NCCc3ccccc3)c(=O)[nH]c2c1	none (no result: D3 antag)
Cc1ccc(Cl)cc1NC(=O)Cn1c(C)csc1=O	none
Cc1nc(SCC(=O)N2c3ccccc3Sc3ccccc32)n[nH]1	D3 antag -56.7
COc1cc(-c2ccc3c(=O)c4ccccc4n(C)c3c2)cc(OC)c1OC	DRD3 agonist 68
Cc1cccc2c(=O)cc(CSCC(=O)Nc3ccc(Cl)cc3)[nH]c12	none (no result: D3 antag)
Cc1noc(C)c1-c1ccc(C(=O)NCCN2CCOCC2)c2occc12	none (no result: D1 potentiator, D1 agonist, D1 antag)
CCN(CC(=O)Nc1ccccc1C(F)(F)F)C(=O)c1ccc(-n2nc(C)c(CCC(=O)OC)c2C)cc1	none (no result: D1 potentiator, D1 agonist, D1 antag)
CCN(CCO)Cc1cc(=O)oc2cc3c(cc12)CCC3	none
Oc1cc2c(cc1O)[C@@H](c1ccccc1)CNCC2	D1 antag -91
Cc1ccc2c(c1)C(=O)C(=O)N2Cc1ccc(Cl)cc1	D3 antag -64 (no result: D1 potentiator, D1 agonist, D1 antag)
CC1CN(CCOc2cccc(Oc3ccccc3)c2)CC(C)O1 (stereo unspecified)	none
O=C(c1ccco1)N1N=C(c2ccc(Cl)cc2)CC1(O)C(F)(F)F (stereo unspecified)	none
CCC(C)NCCOCCOc1ccc(C)cc1Br (stereo unspecified)	D3 antag -70
COc1cc(/C=C/C(=O)O[C@H]2CC[C@]34C[C@]35CC[C@]3(C)[C@@H]([C@H](C)CCC=C(C)C)CC[C@@]3(C)[C@@H]5CC[C@H]4C2(C)C)ccc1O	none (no result: D1 potentiator, D1 agonist, D3 antag, D1 antag)
COc1ccc(N2C(=O)NC3CC2(C)Oc2ccccc23)cc1 (stereo unspecified)	D1 antag -39
CC(c1ccccc1)N(CC(=O)NC1CCCCC1)S(=O)(=O)c1cccc(C(F)(F)F)c1 (stereo unspecified)	none
OC(CN1CCN(C(c2ccccc2)c2ccccc2)CC1)c1ccccc1 (stereo unspecified)	none
